Experimental findings from PMC7826789 (International Journal of Molecular Sciences, 2021) are described below.

As for `C=CC(=O)Nc1cc(-n2c(=O)ccc3cnc4ccc(-c5ccc(NS(C)(=O)=O)cc5)cc4c32)ccc1C` [BMX-IN-1], the Kinases covered result in the test on BTK is reported as “BTK”.

For `C#Cc1cccc(Nc2ncnc3cc(OC)c(OC4CCN(C)CC4)cc23)c1` [BI00007366], the Kinases covered entry with BUB1 was “BUB1”.

Consider `COc1cc2ncnc(Nc3ccc(F)c(Cl)c3)c2cc1O[C@H]1CC[C@H](N)CC1` [BIBW3133BS], for which, in the test on BUB1, the Kinases covered entry was “BUB1”.

Turning to `CN(C)C/C=C/C(=O)Nc1ccc(C(=O)N2CCC[C@@H](Nc3ncc(Cl)c(-c4c[nH]c5ccccc45)n3)C2)cc1` [THZ531], the Kinases covered result with CDK12 is listed as “CDK12”; in the test with CDK13, “CDK13”.

Consider `COC[C@@H](C)N[C@H]1CC[C@H](Nc2cc(-c3cccc(NCC4(C#N)CCOCC4)n3)c(Cl)cn2)CC1` [NVP-2], for which the Kinases covered result with CDK13 is reported as “CDK13”; in the test on CDK9, “CDK9”.

As to `Cn1ncc2cc(-c3cnc(N)c(Cl)c3N3CCC4(CCNC4=O)CC3)ccc21` [CCT251921], the Kinases covered result is given as “CDK19” with CDK19 and “CDK8” in the test on CDK8.

Turning to `Cn1cc(-c2ccc(-c3cncc(Cl)c3N3CCC4(CCNC4=O)CC3)cc2)cn1` [CCT251545], the Kinases covered entry in the test with CDK19 was “CDK19”; with CDK8 it was “CDK8”.

As for `CC(C)COC(=O)c1ccc2c(c1)/C(=C/Nc1ccc(S(N)(=O)=O)cc1)C(=O)N2` [GW416981X], in the test with CDK3, the Kinases covered entry is “CDK3”.

`CCC(NN(C)C)=C1C(=O)Nc2ccc(C(C)=O)cc21` [BI00036838]: the Kinases covered entry is recorded as “CDK7” with CDK7 and “CDKL5” in the test on CDKL5.

For the compound `CN(C)C/C=C/C(=O)Nc1ccc(C(=O)Nc2cccc(Nc3ncc(Cl)c(-c4c[nH]c5ccccc45)n3)c2)cc1` [THZ1], the Kinases covered result in the test with CDK7 is listed as “CDK7”.
